In ChEMBL document CHEMBL3988442, “University of Dundee, Small-Polar-MMV Screening Library” (2021) one finds PXC50 and Percent Effect data, which are given here for three compounds.

The structures appear in SMILES notation. For some of these results: Potency and affinity values are given separately.

The target in assay [1] is T1, Methionyl-tRNA synthetase, putative (Leishmania donovani (strain BPK282A1)) (UniProt E9BF75).
T1 sequence (whole entry): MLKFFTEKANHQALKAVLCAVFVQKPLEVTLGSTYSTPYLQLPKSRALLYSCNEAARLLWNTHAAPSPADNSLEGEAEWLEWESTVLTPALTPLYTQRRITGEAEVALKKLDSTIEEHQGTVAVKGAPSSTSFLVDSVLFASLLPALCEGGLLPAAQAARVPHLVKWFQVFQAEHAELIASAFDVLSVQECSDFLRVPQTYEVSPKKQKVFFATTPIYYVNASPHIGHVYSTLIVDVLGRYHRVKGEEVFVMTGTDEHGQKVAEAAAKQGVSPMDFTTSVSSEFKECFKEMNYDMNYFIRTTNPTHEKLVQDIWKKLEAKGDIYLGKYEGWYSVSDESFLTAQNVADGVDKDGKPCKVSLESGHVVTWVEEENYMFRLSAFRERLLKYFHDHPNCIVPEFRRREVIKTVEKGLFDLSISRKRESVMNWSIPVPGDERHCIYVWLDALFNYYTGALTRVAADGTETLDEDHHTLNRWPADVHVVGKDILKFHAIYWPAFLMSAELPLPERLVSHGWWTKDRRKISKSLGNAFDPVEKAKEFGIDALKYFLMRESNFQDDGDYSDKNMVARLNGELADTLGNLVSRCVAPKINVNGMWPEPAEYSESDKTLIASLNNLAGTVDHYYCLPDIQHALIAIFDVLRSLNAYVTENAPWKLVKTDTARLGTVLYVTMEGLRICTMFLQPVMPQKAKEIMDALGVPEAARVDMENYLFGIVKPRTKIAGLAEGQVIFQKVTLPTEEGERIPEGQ
Briefly: Leishmania donovani Methionine tRNA synthetase (LdMetRS):v7. Dose response assay. The arrangement: conc 80 nM, time 150 minutes. The assay is classed as functional.

For assay [2], the target named is Protein translocase subunit SecA (Escherichia coli (strain K12)) (UniProt P10408). As to the kind of experiment: Assay to Identify E. coli SecA ATPase Inhibitors. It is filed as functional. Further details: scale not given: direction of the effect not stated beside the values. As to conditions: 30 µM.
Chain of Protein translocase subunit SecA (Escherichia coli (strain K12)) (P10408 whole entry): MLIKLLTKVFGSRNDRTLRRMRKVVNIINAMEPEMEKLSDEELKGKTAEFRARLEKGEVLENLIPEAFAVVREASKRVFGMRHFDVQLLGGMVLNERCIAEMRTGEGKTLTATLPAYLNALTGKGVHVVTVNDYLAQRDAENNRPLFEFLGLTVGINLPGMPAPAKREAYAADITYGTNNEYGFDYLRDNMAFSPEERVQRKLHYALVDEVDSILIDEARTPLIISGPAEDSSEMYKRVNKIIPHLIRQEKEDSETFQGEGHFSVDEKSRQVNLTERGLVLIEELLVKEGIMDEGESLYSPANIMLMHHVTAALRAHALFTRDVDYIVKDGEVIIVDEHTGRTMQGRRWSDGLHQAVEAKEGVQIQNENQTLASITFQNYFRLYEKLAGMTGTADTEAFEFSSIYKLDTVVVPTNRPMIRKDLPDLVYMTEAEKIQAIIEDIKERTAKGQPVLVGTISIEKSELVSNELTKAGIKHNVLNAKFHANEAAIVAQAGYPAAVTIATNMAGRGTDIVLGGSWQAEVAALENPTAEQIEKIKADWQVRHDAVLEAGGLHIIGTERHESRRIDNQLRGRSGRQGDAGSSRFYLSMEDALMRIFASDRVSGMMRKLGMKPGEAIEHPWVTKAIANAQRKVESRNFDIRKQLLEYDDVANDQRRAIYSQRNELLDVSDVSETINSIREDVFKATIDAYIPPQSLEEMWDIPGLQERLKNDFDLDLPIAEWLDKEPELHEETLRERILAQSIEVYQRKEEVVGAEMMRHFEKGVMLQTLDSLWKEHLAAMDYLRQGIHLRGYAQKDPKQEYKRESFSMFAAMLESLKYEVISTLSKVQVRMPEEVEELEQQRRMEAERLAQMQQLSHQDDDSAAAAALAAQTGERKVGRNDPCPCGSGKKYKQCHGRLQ
The target of assay [3] is T2, Ubiquitin-activating enzyme e1, putative (Leishmania donovani (strain BPK282A1)) (UniProt E9BSI1).
T2 sequence (whole entry): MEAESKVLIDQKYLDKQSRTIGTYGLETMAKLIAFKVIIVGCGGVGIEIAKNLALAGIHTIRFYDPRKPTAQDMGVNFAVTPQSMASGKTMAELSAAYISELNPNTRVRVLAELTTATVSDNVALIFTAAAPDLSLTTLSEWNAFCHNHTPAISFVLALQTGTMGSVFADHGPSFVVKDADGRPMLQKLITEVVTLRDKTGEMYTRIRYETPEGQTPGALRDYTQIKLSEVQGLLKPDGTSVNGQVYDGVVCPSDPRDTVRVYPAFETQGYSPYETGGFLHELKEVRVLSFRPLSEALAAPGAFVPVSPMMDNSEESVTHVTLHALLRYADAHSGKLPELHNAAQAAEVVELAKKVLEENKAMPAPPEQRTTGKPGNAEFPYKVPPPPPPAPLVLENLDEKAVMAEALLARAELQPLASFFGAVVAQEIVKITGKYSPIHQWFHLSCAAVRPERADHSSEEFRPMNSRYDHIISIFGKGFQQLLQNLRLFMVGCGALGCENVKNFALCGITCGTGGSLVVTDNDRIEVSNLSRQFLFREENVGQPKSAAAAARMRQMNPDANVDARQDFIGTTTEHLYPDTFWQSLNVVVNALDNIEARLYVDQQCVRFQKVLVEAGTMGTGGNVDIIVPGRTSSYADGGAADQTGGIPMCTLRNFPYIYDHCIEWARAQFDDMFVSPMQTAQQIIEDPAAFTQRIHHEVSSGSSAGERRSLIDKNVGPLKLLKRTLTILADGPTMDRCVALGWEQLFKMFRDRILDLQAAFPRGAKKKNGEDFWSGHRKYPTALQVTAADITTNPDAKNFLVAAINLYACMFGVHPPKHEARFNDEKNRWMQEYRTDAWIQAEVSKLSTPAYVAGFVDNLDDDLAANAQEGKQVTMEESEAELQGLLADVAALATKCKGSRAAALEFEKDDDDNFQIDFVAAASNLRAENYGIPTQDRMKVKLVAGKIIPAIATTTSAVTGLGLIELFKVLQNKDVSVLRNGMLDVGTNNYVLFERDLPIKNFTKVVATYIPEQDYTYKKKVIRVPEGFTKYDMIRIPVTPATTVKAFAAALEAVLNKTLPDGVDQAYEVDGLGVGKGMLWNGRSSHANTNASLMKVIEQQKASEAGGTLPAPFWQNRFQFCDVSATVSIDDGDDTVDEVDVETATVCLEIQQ
As to the kind of experiment: Leishmania donovani Ubiquitin Activating Enzyme (LdE1). It is filed as functional. The arrangement: scale not given: direction of the effect not stated beside the values. To be noted: 30 µM.

In assay [4] the target is Sialic acid-binding Ig-like lectin 9 (Homo sapiens) (UniProt Q9Y336). Briefly: Hs-Siglec9 ALPHAscreen SOP 20170721. The arrangement: scale not given: direction of the effect not stated beside the values. To be noted: 10 µM.
Chain of Sialic acid-binding Ig-like lectin 9 (Homo sapiens) (Q9Y336 whole entry): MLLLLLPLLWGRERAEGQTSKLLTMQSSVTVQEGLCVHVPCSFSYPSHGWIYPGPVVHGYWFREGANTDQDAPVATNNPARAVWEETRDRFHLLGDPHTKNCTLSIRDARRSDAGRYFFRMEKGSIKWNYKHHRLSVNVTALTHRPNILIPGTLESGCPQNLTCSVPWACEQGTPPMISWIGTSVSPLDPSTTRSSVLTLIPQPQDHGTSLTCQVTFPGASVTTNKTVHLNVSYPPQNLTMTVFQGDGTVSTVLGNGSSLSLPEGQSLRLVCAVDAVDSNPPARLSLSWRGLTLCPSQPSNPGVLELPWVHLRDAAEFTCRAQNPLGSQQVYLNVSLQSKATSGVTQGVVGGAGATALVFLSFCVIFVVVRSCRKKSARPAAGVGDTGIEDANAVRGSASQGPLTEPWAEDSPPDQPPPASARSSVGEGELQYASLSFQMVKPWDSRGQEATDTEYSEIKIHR
A further assay relates to Trypanosoma cruzi. As to the kind of experiment: Trypanosoma cruzi phosphomannomutase and mannose-1-phosphate guanylyltransferase assay. It is filed as functional. The arrangement: scale not given: direction of the effect not stated beside the values. To be noted: 10 µM.
Assay [5] deals with T3, Arginase-2, mitochondrial (Homo sapiens) (UniProt P78540).
T3 sequence (whole entry): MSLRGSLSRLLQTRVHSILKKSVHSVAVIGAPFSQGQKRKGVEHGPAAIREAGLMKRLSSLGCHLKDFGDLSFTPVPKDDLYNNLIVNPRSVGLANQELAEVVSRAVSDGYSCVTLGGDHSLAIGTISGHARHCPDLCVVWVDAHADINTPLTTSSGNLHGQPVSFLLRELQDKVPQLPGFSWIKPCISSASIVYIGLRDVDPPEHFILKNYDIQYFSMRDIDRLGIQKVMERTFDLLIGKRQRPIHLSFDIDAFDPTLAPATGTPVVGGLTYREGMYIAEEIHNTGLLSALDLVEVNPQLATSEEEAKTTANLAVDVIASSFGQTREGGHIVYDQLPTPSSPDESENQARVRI
As to the kind of experiment: in vitro enzyme assay to detect the production of urea directly proportional to the activity of Arginase II. The arrangement: scale not given: in the data most compounds retested in dose-response had high values. It is filed as functional. To be noted: 33.3 µM.

The target in assay [6] is T4, Proteasome subunit beta (Trypanosoma cruzi) (UniProt O96673).
T4 sequence (whole entry): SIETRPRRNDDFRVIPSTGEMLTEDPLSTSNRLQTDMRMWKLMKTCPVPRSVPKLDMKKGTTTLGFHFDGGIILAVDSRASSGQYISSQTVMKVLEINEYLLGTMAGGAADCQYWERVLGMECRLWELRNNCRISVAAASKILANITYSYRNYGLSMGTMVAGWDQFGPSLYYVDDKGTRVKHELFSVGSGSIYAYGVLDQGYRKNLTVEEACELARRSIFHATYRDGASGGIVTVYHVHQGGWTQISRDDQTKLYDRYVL
Briefly: Trypanosoma cruzi proteasome chymotrypsin-like activity (TcProtChymo) assay. The assay is classed as functional. Further details: scale not given: in the data most compounds retested in dose-response had high values. To be noted: 9.37 µM.

The species entered for another assay is Homo sapiens. Briefly: To identify inhibition of the IFN signalling (Jak-Stat) pathway via expression of an eGFP reporter gene under the control of an IFN-stimulated response element (ISRE) containing MxA promoter. Further details: scale not given: direction of the effect not stated beside the values. The assay is classed as functional. To be noted: 30 µM.

The target of assay [7] is T5, Tyrosyl-tRNA synthetase, putative (Trypanosoma cruzi (strain CL Brener)) (UniProt Q4DSP6).
T5 sequence (whole entry): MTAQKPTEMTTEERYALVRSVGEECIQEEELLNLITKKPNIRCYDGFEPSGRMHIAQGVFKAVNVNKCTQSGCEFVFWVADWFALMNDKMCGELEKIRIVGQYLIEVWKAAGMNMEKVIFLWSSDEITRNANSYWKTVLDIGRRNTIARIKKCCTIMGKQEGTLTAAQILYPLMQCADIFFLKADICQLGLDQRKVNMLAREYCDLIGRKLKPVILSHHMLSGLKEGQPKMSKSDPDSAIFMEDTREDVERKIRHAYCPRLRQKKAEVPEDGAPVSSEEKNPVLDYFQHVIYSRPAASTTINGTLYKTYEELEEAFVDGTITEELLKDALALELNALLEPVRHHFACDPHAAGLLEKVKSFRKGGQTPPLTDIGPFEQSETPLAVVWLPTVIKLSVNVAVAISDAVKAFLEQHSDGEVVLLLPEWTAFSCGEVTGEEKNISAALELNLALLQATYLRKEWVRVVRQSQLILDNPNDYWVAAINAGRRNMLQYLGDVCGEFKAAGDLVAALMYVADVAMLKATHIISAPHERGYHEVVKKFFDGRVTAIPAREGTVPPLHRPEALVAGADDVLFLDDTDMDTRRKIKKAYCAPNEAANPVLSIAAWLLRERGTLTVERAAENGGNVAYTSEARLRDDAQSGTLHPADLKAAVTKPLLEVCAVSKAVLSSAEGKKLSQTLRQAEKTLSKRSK
Briefly: Trypanosoma cruzi tyrosyl tRNA synthetase (TcYRS) _High Tyrosine SOP. It is filed as functional. To be noted: 30 µM. Further details: scale not given: in the data most compounds retested in dose-response had high values.

The target of assay [8] is T5, Tyrosyl-tRNA synthetase, putative (Trypanosoma cruzi (strain CL Brener)). Briefly: Trypanosoma cruzi tyrosyl tRNA synthetase (TcYRS) SOP. It is filed as functional. Further details: scale not given: direction of the effect not stated beside the values. As to conditions: 30 µM.
The target in assay [9] is Chromo domain-containing protein 1 (Saccharomyces cerevisiae (strain ATCC 204508 / S288c) (Baker's yeast)) (UniProt P32657). As to the kind of experiment: ScCHD-1 Enzyme Inhibition Assay. The assay is classed as functional. As to conditions: 30 µM. The arrangement: scale not given: in the data most compounds retested in dose-response had high values.
Chain of Chromo domain-containing protein 1 (Saccharomyces cerevisiae (strain ATCC 204508 / S288c) (Baker's yeast)) (P32657 whole entry, the tested form may be a part): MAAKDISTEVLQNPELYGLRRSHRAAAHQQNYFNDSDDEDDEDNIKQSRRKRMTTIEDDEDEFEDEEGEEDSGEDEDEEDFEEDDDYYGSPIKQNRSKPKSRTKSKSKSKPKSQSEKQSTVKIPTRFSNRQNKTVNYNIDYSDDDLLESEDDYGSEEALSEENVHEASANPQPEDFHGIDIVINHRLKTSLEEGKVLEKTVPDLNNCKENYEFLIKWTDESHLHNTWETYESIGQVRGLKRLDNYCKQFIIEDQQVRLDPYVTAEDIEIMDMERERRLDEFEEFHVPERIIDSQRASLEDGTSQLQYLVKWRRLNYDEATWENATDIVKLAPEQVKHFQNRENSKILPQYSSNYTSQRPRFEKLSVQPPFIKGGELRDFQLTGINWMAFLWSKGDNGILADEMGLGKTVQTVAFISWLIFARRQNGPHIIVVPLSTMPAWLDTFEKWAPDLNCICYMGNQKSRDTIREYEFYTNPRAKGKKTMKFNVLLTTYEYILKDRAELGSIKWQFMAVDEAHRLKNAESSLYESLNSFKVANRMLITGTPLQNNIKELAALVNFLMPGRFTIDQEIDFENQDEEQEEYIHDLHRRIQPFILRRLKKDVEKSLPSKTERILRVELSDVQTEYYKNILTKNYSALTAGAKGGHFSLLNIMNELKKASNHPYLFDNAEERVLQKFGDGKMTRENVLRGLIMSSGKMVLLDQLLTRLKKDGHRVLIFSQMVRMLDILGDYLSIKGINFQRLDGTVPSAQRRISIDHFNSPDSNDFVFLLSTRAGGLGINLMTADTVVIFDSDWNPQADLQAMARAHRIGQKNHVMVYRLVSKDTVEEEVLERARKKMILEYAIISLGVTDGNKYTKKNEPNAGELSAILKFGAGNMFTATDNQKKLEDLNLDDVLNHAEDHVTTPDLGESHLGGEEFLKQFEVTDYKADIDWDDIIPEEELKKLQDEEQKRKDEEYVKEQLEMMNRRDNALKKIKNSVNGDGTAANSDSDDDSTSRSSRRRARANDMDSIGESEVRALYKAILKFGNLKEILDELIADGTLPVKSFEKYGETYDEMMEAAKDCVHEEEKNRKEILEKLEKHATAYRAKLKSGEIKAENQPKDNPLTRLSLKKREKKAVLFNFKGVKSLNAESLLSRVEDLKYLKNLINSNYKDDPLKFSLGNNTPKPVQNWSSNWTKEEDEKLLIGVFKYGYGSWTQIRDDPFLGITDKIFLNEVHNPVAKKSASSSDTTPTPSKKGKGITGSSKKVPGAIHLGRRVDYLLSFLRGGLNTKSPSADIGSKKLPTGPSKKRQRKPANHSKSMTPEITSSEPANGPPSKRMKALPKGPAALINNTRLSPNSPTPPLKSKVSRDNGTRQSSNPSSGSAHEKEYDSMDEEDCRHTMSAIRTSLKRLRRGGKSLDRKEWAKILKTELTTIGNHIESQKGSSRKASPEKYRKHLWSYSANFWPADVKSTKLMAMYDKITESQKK

Take `CCN(CCN(C)C)c1nc(CCN)nc2sc(C)c(C)c12`: the PXC50 in [1] (BOTTOM 1.153434253, HILLSLOPE 1.801290913, MAX_EFFECT 65.59139785, TOP 100.0) is 4.17; in assay [1] (BOTTOM 3.323089956, HILLSLOPE 2.865245269, MAX_EFFECT 53.13531353, TOP 100.0) it was 4.01; in assay [1] (BOTTOM 7.056148009, HILLSLOPE 0.845689164, MAX_EFFECT 65.90909091, TOP 100.0), 4.25; in assay [1] (BOTTOM 9.733141468, HILLSLOPE 1.108067768, MAX_EFFECT 69.89795918, TOP 94.34728341) it was 4.35; in assay [1] (BOTTOM -2.908093481, HILLSLOPE 0.556623138, MAX_EFFECT 55.79710145, TOP 100.0), 4.03.

`NC[C@H]1CC[C@H](C(NC(=O)c2cccc(F)c2)c2ccccn2)CC1` (stereo not given in full): the PXC50 in [1] (MAX_EFFECT 33.33333333), in [1] (MAX_EFFECT 43.95393474), in assay [1] (MAX_EFFECT 49.10394265), in assay [1] (MAX_EFFECT 49.8349835) and in [1] (MAX_EFFECT 55.07246377) was < 4 throughout. Further, the Percent Effect in assay [2] was 0.535%; in assay [3], 12%; in [4], -8.09%; in the assay with Trypanosoma cruzi, 6.51%; in assay [5] it was -0.443%; in [6], 9.36%. Also, the Percent Effect in the assay filed under Homo sapiens is 8.62%; in [7], 31.8%; in [8], 45%; in assay [9], -26.3%.

As for `CC(C)c1nc(CNC2CCCN(c3cccnn3)C2)no1` (stereo not given), the PXC50 in assay [1] (BOTTOM -4.804668592, HILLSLOPE 1.43236327, MAX_EFFECT 76.8115942, TOP 100.0) is 4.38; in assay [1] (BOTTOM -10.26857321, HILLSLOPE 1.286287287, MAX_EFFECT 68.70748299, TOP 100.0), 4.3; in assay [1] (MAX_EFFECT 0.790513834) it was < 4; in [1] (MAX_EFFECT 4.444444444), < 4; in assay [1] (MAX_EFFECT 61.12084063), < 4.
